{
  "source": "PubChem BioAssay (NCI)",
  "note": "Compounds without any hit were thinned out: in the full panel of roughly 83,000, 20% have a hit.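 Plates (96-well) were seeded with cells, treated with compound at one concentration, and incubated for 48 hours before percent growth was determined.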 Values without a mark were called inactive. Activity calls are given as the source filed them. Rule for the calls: active = growth percent below 10; inactive = the rest.",
  "data": [
    {"tested_on": "BT-549 breast", "assay": "NCI-60 one-dose screen, 48 h (100 = growth as untreated, 0 = no growth, -100 = all killed)", "settings": "10 µM", "units": {"growth": "%"}, "values": [
      {"smiles": "Cc1ccc(C)n1-c1ccsc1C(=O)NNC(=O)CCl", "growth": 70.1},
      {"smiles": "C/C(=C\\c1cc(Cl)ccc1OCC(=O)O)[N+](=O)[O-]", "growth": 117},
      {"smiles": "COc1cc2nn(-c3ccccc3N)nc2cc1OC", "growth": 81.3},
      {"smiles": "CCS(=O)(=O)CCCl", "growth": 95.9},
      {"smiles": "CC(=O)C1CCCCC1", "growth": 99.9},
      {"smiles": "COc1ccc(NC(=O)CCl)cc1", "growth": 66.3},
      {"smiles": "CC1CCCCN1C(=S)Nc1ccc(S(=O)(=O)N2CCCCC2)cc1", "note": "(stereo not drawn)", "growth": 93.4},
      {"smiles": "CN(C)c1nc2c([nH]1)c(=O)n(C)c(=O)n2C", "growth": 103},
      {"smiles": "O=C1NC(=O)C2C(=O)NC(=O)C1C21CCc2ccccc21", "note": "(stereo not drawn)", "growth": 106},
      {"smiles": "c1csc(-c2cc(-c3cc(-c4cccs4)[nH]n3)n[nH]2)c1", "growth": 90.7},
      {"smiles": "CC(=O)CC(=O)N(C)C", "growth": 99.5},
      {"smiles": "CS(=O)CC1=NC(=N)N=C1CS(C)=O", "note": "(stereo not drawn)", "growth": 110},
      {"smiles": "COc1cc(OC)c2ccc(=O)oc2c1", "growth": 111},
      {"smiles": "Cc1ccc(/C=C2\\SC(=S)N(c3ccc(F)cc3)C2=O)o1", "growth": 112},
      {"smiles": "N/N=C(/Cc1ccccc1)NNC(N)=S", "growth": 75.7},
      {"smiles": "COc1cc2c(cc1OC)[C@H](C(=O)O)[C@@H](c1ccc(OC(C)C)c(OC)c1)N(C)C2=O", "growth": 91.6},
      {"smiles": "O=c1cc(-c2ccccc2)nc2cc(-c3ccco3)[nH]n12", "growth": 98.3},
      {"smiles": "CC(C)NC(=O)OCc1c(COC(=O)NC(C)C)c(-c2ccc(Cl)c(Cl)c2)n2c1SCC2", "growth": 21.7},
      {"smiles": "CCOC(=O)c1cc(/C=C/c2cccc(Cl)c2)on1", "growth": 87.2},
      {"smiles": "C/C(=C\\c1ccc([N+](=O)[O-])cc1)C(=O)O", "growth": 94.2},
      {"smiles": "Cc1cc2nc(CC(=O)c3ccccc3)c(=O)[nH]c2cc1C", "growth": 89.6},
      {"smiles": "CCNCCCCNCCCCNCCCCNCCCCNCC", "growth": 123},
      {"smiles": "CC(C)(O)C#CC#CC(C)(C)O", "growth": 93.7},
      {"smiles": "COc1cc(-c2ccc(NC(=O)NC3CC3)c(OC)c2)ccc1NC(=O)NC1CC1", "growth": 89.5},
      {"smiles": "COc1nc(N)nc2c1ncn2C1OC(CO)CC1O", "note": "(stereo not drawn)", "growth": 94.3},
      {"smiles": "COC(=O)c1cc(-c2ccc(Cl)c(Cl)c2)[nH]c(=O)c1C#N", "growth": 104},
      {"smiles": "c1ccc2c(c1)Sc1ccccc1S2", "growth": 97.5},
      {"smiles": "C=CCNc1nnc(C)s1", "growth": 122},
      {"smiles": "CCCCNC(=O)C(=O)NCCCC", "growth": 98.8},
      {"smiles": "COc1ccc2c(c1)CCc1c-2n[nH]c1-c1[nH]nc2c1CCc1cc(OC)ccc1-2", "growth": 54.6},
      {"smiles": "CC(=O)Cc1cc(-c2cc(CC(C)=O)[nH]n2)n[nH]1", "growth": 88.4},
      {"smiles": "C1CNC(C2=NCCN2)=N1", "growth": 111},
      {"smiles": "COC(=O)c1[nH]c(=O)c(C#N)c(C(=O)OC)c1C(=O)c1ccccc1", "growth": 110},
      {"smiles": "CC1=CC(=O)c2ccccc2C1=O", "growth": 116},
      {"smiles": "COC(=O)C(C)Oc1ccc(OC#N)cc1", "note": "(stereo not drawn)", "growth": 120},
      {"smiles": "CCOC(=O)C(=O)C=P(c1ccccc1)(c1ccccc1)c1ccccc1", "growth": 102},
      {"smiles": "CNC(=S)NC(C)(C)C", "growth": 89.5},
      {"smiles": "O=C(Cc1ccc(OCc2ccccc2)cc1)NCc1ccc2c(c1)OCO2", "growth": 56.1},
      {"smiles": "O=C(Nc1cccc(NC(=O)Nc2cc(C(F)(F)F)ccc2Cl)c1)Nc1cc(C(F)(F)F)ccc1Cl", "growth": 17.8}
    ]},
    {"tested_on": "MDA-MB-435 melanoma", "assay": "NCI-60 one-dose screen, 48 h (100 = growth as untreated, 0 = no growth, -100 = all killed)", "settings": "10 µM", "values": [
      {"smiles": "Cc1ccc(C)n1-c1ccsc1C(=O)NNC(=O)CCl", "growth": "92.1%"},
      {"smiles": "C/C(=C\\c1cc(Cl)ccc1OCC(=O)O)[N+](=O)[O-]", "growth": "105%"},
      {"smiles": "COc1cc2nn(-c3ccccc3N)nc2cc1OC", "growth": "96.8%"},
      {"smiles": "CCS(=O)(=O)CCCl", "growth": "104%"},
      {"smiles": "CC(=O)C1CCCCC1", "growth": "104%"},
      {"smiles": "COc1ccc(NC(=O)CCl)cc1", "growth": "87%"},
      {"smiles": "CC1CCCCN1C(=S)Nc1ccc(S(=O)(=O)N2CCCCC2)cc1", "note": "(stereo not drawn)", "growth": "96.3%"},
      {"smiles": "CN(C)c1nc2c([nH]1)c(=O)n(C)c(=O)n2C", "growth": "111%"},
      {"smiles": "O=C1NC(=O)C2C(=O)NC(=O)C1C21CCc2ccccc21", "note": "(stereo not drawn)", "growth": "112%"},
      {"smiles": "c1csc(-c2cc(-c3cc(-c4cccs4)[nH]n3)n[nH]2)c1", "growth": "114%"},
      {"smiles": "CC(=O)CC(=O)N(C)C", "growth": "98.2%"},
      {"smiles": "CS(=O)CC1=NC(=N)N=C1CS(C)=O", "note": "(stereo not drawn)", "growth": "109%"},
      {"smiles": "COc1cc(OC)c2ccc(=O)oc2c1", "growth": "107%"},
      {"smiles": "Cc1ccc(/C=C2\\SC(=S)N(c3ccc(F)cc3)C2=O)o1", "growth": "77.4%"},
      {"smiles": "N/N=C(/Cc1ccccc1)NNC(N)=S", "growth": "92.3%"},
      {"smiles": "COc1cc2c(cc1OC)[C@H](C(=O)O)[C@@H](c1ccc(OC(C)C)c(OC)c1)N(C)C2=O", "growth": "101%"},
      {"smiles": "O=c1cc(-c2ccccc2)nc2cc(-c3ccco3)[nH]n12", "growth": "41.8%"},
      {"smiles": "CC(C)NC(=O)OCc1c(COC(=O)NC(C)C)c(-c2ccc(Cl)c(Cl)c2)n2c1SCC2", "growth": "67.2%"},
      {"smiles": "CCOC(=O)c1cc(/C=C/c2cccc(Cl)c2)on1", "growth": "83%"},
      {"smiles": "C/C(=C\\c1ccc([N+](=O)[O-])cc1)C(=O)O", "growth": "102%"},
      {"smiles": "Cc1cc2nc(CC(=O)c3ccccc3)c(=O)[nH]c2cc1C", "growth": "106%"},
      {"smiles": "CCNCCCCNCCCCNCCCCNCCCCNCC", "growth": "50.2%"},
      {"smiles": "CC(C)(O)C#CC#CC(C)(C)O", "growth": "103%"},
      {"smiles": "COc1cc(-c2ccc(NC(=O)NC3CC3)c(OC)c2)ccc1NC(=O)NC1CC1", "growth": "99.4%"},
      {"smiles": "COc1nc(N)nc2c1ncn2C1OC(CO)CC1O", "note": "(stereo not drawn)", "growth": "105%"},
      {"smiles": "COC(=O)c1cc(-c2ccc(Cl)c(Cl)c2)[nH]c(=O)c1C#N", "growth": "104%"},
      {"smiles": "c1ccc2c(c1)Sc1ccccc1S2", "growth": "110%"},
      {"smiles": "C=CCNc1nnc(C)s1", "growth": "124%"},
      {"smiles": "CCCCNC(=O)C(=O)NCCCC", "growth": "104%"},
      {"smiles": "COc1ccc2c(c1)CCc1c-2n[nH]c1-c1[nH]nc2c1CCc1cc(OC)ccc1-2", "growth": "-5.37% (active)"},
      {"smiles": "CC(=O)Cc1cc(-c2cc(CC(C)=O)[nH]n2)n[nH]1", "growth": "103%"},
      {"smiles": "C1CNC(C2=NCCN2)=N1", "growth": "93.4%"},
      {"smiles": "COC(=O)c1[nH]c(=O)c(C#N)c(C(=O)OC)c1C(=O)c1ccccc1", "growth": "99.9%"},
      {"smiles": "CC1=CC(=O)c2ccccc2C1=O", "growth": "107%"},
      {"smiles": "COC(=O)C(C)Oc1ccc(OC#N)cc1", "note": "(stereo not drawn)", "growth": "102%"},
      {"smiles": "CCOC(=O)C(=O)C=P(c1ccccc1)(c1ccccc1)c1ccccc1", "growth": "113%"},
      {"smiles": "CNC(=S)NC(C)(C)C", "growth": "106%"},
      {"smiles": "O=C(Cc1ccc(OCc2ccccc2)cc1)NCc1ccc2c(c1)OCO2", "growth": "-42.4% (active)"},
      {"smiles": "O=C(Nc1cccc(NC(=O)Nc2cc(C(F)(F)F)ccc2Cl)c1)Nc1cc(C(F)(F)F)ccc1Cl", "growth": "12.8%"}
    ]}
  ]
}
